Assay results from PubChem BioAssay AID1671202 (University of Kansas High Throughput Screening Laboratory, 2021).
“And” between values parts separate entries of the source, which are not always exact repeats. Equal values may be shown once. About 6,900 (3.6%) of roughly 190,000 compounds were called active. No stated cut-off is given here; in the data, active means inhibition above about 50%; inactive means the rest. The entries come from a sample that favours actives as a whole. The source holds several records for some structures; these can differ, active in one and inactive in another.

What follows are compounds tested against Huntingtin (Homo sapiens) (UniProt P42858) (assay: mutant huntingtin-calmodulin interaction inhibitors – biochemical, AlphaScreen, primary screen (AID 1671202;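 further: 0% = both proteins with DMSO and 100% = one protein alone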)). Settings: AlphaScreen His-mHTT/GST-CaM binding, luminescence; at 15 µM, stronger effect = higher value.
Chain of Huntingtin (Homo sapiens) (P42858 whole entry, looked up, stated change not applied): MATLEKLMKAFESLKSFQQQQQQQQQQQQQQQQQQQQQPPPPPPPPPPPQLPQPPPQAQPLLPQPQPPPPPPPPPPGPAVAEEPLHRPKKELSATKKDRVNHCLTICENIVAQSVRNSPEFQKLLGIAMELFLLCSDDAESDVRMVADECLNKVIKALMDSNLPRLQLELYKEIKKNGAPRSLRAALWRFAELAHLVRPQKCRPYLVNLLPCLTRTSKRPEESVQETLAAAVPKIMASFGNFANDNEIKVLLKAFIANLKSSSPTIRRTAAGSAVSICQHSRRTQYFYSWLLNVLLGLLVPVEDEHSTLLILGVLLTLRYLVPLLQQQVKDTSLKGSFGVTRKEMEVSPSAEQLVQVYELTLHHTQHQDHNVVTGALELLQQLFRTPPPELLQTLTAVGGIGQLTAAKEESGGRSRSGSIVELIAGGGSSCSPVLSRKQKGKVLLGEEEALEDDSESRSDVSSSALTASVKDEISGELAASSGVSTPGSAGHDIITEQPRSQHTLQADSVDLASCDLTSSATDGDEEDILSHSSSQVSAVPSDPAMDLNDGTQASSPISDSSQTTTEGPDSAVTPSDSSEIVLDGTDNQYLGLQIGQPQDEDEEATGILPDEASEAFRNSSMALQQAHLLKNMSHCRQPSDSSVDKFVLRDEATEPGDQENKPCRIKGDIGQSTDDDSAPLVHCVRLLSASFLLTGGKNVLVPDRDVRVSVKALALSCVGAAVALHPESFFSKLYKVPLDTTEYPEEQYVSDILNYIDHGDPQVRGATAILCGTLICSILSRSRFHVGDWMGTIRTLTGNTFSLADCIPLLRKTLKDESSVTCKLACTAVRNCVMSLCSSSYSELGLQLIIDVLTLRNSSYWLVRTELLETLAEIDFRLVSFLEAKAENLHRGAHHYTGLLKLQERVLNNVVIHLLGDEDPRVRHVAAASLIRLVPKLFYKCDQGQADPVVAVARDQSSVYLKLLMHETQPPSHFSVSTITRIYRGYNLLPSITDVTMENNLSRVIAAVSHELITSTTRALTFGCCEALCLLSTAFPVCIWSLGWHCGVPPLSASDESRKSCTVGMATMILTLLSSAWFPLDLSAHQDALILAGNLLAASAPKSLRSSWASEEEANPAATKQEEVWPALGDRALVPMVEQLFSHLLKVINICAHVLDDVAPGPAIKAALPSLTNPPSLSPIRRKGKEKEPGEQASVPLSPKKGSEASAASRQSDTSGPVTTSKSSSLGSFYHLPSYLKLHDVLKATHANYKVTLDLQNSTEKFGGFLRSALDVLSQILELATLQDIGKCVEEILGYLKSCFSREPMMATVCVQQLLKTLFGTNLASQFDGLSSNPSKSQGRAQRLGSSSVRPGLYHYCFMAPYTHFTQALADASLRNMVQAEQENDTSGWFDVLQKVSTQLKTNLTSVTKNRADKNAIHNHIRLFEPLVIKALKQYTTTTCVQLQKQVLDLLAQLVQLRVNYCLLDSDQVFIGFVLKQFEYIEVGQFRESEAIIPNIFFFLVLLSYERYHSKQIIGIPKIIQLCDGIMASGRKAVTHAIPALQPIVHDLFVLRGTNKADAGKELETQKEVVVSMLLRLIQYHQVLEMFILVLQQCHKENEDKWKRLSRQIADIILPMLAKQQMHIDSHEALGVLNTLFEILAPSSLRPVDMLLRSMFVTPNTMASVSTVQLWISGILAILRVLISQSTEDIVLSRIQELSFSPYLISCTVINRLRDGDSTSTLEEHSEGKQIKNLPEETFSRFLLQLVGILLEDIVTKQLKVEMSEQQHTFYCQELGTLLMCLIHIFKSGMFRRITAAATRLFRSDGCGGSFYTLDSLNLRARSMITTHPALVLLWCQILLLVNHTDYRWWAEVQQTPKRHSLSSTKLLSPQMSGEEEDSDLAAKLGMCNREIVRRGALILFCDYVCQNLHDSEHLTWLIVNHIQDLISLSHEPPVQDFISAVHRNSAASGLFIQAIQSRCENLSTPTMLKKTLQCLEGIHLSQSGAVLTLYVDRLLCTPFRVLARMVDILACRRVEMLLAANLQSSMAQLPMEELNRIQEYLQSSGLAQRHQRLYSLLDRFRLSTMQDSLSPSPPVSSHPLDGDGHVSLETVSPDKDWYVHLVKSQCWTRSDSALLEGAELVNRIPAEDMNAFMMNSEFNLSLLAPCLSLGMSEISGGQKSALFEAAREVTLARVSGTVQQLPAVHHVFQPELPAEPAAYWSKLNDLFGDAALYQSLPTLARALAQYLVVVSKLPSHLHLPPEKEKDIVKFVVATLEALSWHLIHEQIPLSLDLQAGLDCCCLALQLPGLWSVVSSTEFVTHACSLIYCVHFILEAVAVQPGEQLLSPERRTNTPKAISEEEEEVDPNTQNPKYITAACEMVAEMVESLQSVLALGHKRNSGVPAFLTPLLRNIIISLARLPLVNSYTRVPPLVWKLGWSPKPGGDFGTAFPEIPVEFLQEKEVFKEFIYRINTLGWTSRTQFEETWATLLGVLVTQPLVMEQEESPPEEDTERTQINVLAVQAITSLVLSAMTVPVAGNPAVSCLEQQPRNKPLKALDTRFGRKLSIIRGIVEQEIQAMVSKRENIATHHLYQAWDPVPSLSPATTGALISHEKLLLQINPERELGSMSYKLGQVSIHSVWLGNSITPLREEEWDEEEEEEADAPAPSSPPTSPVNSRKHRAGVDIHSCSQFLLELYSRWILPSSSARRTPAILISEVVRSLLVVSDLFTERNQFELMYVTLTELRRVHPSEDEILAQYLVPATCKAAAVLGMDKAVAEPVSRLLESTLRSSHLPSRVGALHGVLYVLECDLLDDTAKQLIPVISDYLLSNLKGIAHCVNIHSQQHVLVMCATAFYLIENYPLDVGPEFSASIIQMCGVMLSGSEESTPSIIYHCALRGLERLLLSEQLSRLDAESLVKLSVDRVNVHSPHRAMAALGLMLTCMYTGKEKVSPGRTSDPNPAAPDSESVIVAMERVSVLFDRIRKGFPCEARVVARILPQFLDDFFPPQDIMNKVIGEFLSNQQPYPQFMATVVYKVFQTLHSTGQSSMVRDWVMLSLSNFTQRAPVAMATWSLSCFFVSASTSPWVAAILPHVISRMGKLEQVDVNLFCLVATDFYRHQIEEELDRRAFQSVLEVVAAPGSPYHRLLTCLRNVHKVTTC
In the case of `CCCN1CCn2cc(C(=O)N3CCN(c4cccc(OC)c4)CC3)nc2C1`, the inhibition is reported as 4.51% (inactive). With `Cc1ccc2c(c1)OCC(=O)N2Cc1nc(-c2ccc(C)c(C)c2)no1` the inhibition was -15.9% (inactive). With `Cc1ccc(N2C(=O)CSC2c2ccccc2[N+](=O)[O-])cc1Cl` (stereo not given) the inhibition was 16% (inactive). For `COCCCNC(=O)c1ccc2c(c1)ncn2-c1ccc(F)c(F)c1`, the inhibition was 9% (inactive). With `CNC(=O)C(=O)Nc1ccc(OC)cc1` the inhibition was 2% (inactive). For `C=C(C)CN(CC)Cc1cccc(OC)c1OC`, the inhibition was -4.5% (inactive). In the case of `CCOc1cc(/C=C2\NC(=O)NC2=O)cc(Cl)c1OCc1ccc([N+](=O)[O-])cc1`, the inhibition is reported as 74% (active). In the case of `Cc1ccc(NC(=O)NCCC2CCN(S(=O)(=O)c3ccc(F)cc3)CC2)c(C)c1`, the inhibition is reported as 42.8% (inactive). In the case of `Cn1cc(C2=CCN(S(=O)(=O)c3cccc(Cl)c3)CC2)c2cccnc21`, the inhibition is reported as 0.52% (inactive). With `Cc1cccc(-n2nnc(C(=O)NCCN3CCCC3)c2N)c1` the inhibition was 2% (inactive). `O=C(c1ccc(-c2ccsc2)nc1)N1CCOCC1` was tested, and the inhibition was -3.2% (inactive). For `Cc1ccc(S(=O)(=O)N2CCc3c(c(COc4ccccc4)nn3C)C2)cc1C`, the inhibition was 60.3% (active). In the case of `O=C(NCCc1ccc(Cl)cc1)c1cnn2c3c(cnc12)CCCC3`, the inhibition is reported as -0.73% (inactive). With `Cc1ccc(C2=CC(c3ccc(Br)cc3)n3ncnc3N2)cc1` (stereo not given) the inhibition was 7% (inactive). In the case of `CCN(CC)C(=O)CC(c1ccc2c(c1)OCO2)c1c(OC)cc(OC)c2c(-c3ccccc3)cc(=O)oc12` (stereo not given), the inhibition is reported as 74.9% (active). For `CCCCN1C[C@H](c2ccc(Br)cc2)[C@@H](CC(=O)Nc2ccc(Br)cc2)C1=O`, the inhibition was 96.5% (active). With `CCc1cccc(NC(=O)N2CCc3c(nc4cc(-c5ccc(OC)cc5)[nH]n4c3=O)C2)c1` the inhibition was 26.8% (inactive). In the case of `CC(=O)NC(=Nc1nc(C)cc(C)n1)Nc1cccc(C)c1C`, the inhibition is reported as 0% (inactive). `O=c1c(Cl)c(N2CCCC2)cnn1-c1ccccc1` was tested, and the inhibition was -0.3% (inactive). In the case of `Cc1cccc(C(=O)N2CCc3c(c(-c4nc(Cc5ccccc5)no4)nn3C)C2)c1`, the inhibition is reported as 7.62% (inactive). `COCCNC(=O)c1cn2cc(C)ccc2n1` was tested, and the inhibition was -7.5% (inactive). `CCOc1c(Br)cc(/C=C2\NC(=O)N(Cc3ccccc3F)C2=O)cc1OC` was tested, and the inhibition was -4% (inactive). For `COc1ccc(N2C(=O)CSC2c2c(F)cccc2Cl)c(OC)c1` (stereo not given), the inhibition was 1% (inactive). With `Cn1cccc1C(=O)N1CCc2nc3cc(-c4ccccc4)[nH]n3c(=O)c2C1` the inhibition was 25.2% (inactive). In the case of `CC(C)c1c(C2CCN(C(=O)c3cccc(F)c3)CC2)noc1N`, the inhibition is reported as -1.9% (inactive). With `COc1cccc(C(=O)N(CC#N)CC#N)c1` the inhibition was 4.4% (inactive). In the case of `Cn1c(C(=O)NCc2ccco2)cc2c1CCN(Cc1ccc(F)cc1)C2`, the inhibition is reported as 40.4% (inactive). In the case of `COc1ccc(CC(=O)NC(c2ccccc2)c2ccccc2)cc1OC`, the inhibition is reported as 53.3% (active). For `COc1ccc(C2CC(=O)C3=C(C2)Nc2ccccc2NC3c2cc(F)ccc2F)cc1` (stereo not given), the inhibition was 23% (inactive). For `CCN(CC)S(=O)(=O)N1CCC(C(=O)NCc2cccnc2)CC1`, the inhibition was -11% (inactive). For `COc1ccc(Br)cc1S(=O)(=O)NCCCn1ccnc1`, the inhibition was -3.1% (inactive). In the case of `COc1cc(CNc2ccc(F)cc2)ccc1OCc1ccccc1`, the inhibition is reported as 55.7% (active). For `CC(C)Oc1ccccc1OCCNCc1ccco1`, the inhibition was -1.4% (inactive). With `COc1ccccc1-c1nc(C2CCN(C(=O)c3ccc(Cl)cc3)CC2)no1` the inhibition was 38.7% (inactive). For `CC1(C)CC(=O)C2=C(C1)c1c(ccc3ncccc13)NC2c1ccc(O)cc1` (stereo not given), the inhibition was 2% (inactive). `CCN1C(=O)CCc2cc(NC(=O)c3sccc3C)ccc21` was tested, and the inhibition was -2.8% (inactive). In the case of `COc1ccc(OC)c(NC(=O)c2c(NCc3ccc(C)o3)sc3c2CCC3)c1`, the inhibition is reported as 7.9% (inactive). `Cc1ccc(CCNC(=O)c2cc3n(n2)CCCN(Cc2ccc(Cl)cc2)C3=O)cc1` was tested, and the inhibition was 27.7% (inactive). `Cc1ccc(S(=O)(=O)CCC(=O)Nc2c(F)cccc2F)cc1` was tested, and the inhibition was 0% (inactive). In the case of `Cc1cc2c(N3CCC(C(=O)Nc4cccc(C(F)(F)F)c4)CC3)nccc2s1`, the inhibition is reported as 80.9% (active). In the case of `CC(C)CCNC(=O)C1CC(=O)N(CCc2c[nH]c3ccc(Cl)cc23)C1` (stereo not given), the inhibition is reported as 25.8% (inactive). For `Cc1ccc(C2=NC3(CCCCC3)N(CC(=O)Nc3cccc(C)c3)C2=O)cc1`, the inhibition was 0.12% (inactive). For `Oc1ccc(N=Nc2nccs2)c(O)c1`, the inhibition was 99.9% (active). With `Cc1sc2ncnc(N3CCN(c4ccccn4)CC3)c2c1-c1ccc(F)cc1` the inhibition was 0.3% (inactive). With `CC(C)C[C@@H](CO)N1CCN(Cc2ccc(O)cc2)CCC1=O` the inhibition was -0.4% (inactive). In the case of `NS(=O)(=O)c1ccc(NC(=O)CSc2nc3sc4c(c3c(=O)[nH]2)CCC4)cc1`, the inhibition is reported as 5% (inactive). With `COc1ccc(Br)cc1C=C(NC(=O)c1cc(OC)c(OC)c(OC)c1)C(=O)N1CC2CC(C1)c1cccc(=O)n1C2` (stereo not given) the inhibition was 73.4% (active). For `CCc1nn(-c2ccc(F)cc2)c(CC)c1C(=O)N1CCN(C)CC1`, the inhibition was 9.8% (inactive). For `CC(C)c1nc2c(NC(=O)C3CC3)cccn2n1`, the inhibition was -7.5% (inactive). For `COc1ccc2oc(=O)c(-c3csc(Nc4cccc(C(C)=O)c4)n3)cc2c1`, the inhibition was 2% (inactive). With `CC(=O)NCc1csc(C2CCN(S(=O)(=O)c3ccc(C)cc3C)CC2)n1` the inhibition was 6.65% (inactive). In the case of `O=C1C(Nc2cccc(Cl)c2)=C(N2CCOCC2)C(=O)c2ccccc21`, the inhibition is reported as 59% (active). `O=C(CSc1nnnn1-c1cccc2ccccc12)Nc1ccccc1Cl` was tested, and the inhibition was -8.1% (inactive). For `Cc1ccccc1NC(=O)CSc1nnc(-c2ccco2)n1C`, the inhibition was 1% (inactive). In the case of `CN(C)c1ccc(-c2ccc3nc(C(=O)N4CCCC4)cn3c2)cc1`, the inhibition is reported as 97.2% (active). For `COc1cc(OC)c2c(c1C(CCN1CCCCC1)c1ccc(N(C)C)cc1)OC(=O)CC2c1ccc(N(C)C)cc1` (stereo not given), the inhibition was 76.8% (active). `CCOc1ccc(S(=O)(=O)Nc2ccccc2F)c2cccnc12` was tested, and the inhibition was 4% (inactive). `Cc1cc(S(=O)(=O)NCC2(O)CCOCC2)c(Cl)cc1Cl` was tested, and the inhibition was -11.3% (inactive). `COc1cc(C(CCN2CCN(c3ccccc3)CC2)c2c(OC)cc(OC)c3ccc(=O)oc23)cc(OC)c1OC` (stereo not given) was tested, and the inhibition was 89.6% (active). `O=C(Nc1nc(-c2ccc([N+](=O)[O-])cc2)cs1)c1ccc(Cl)cc1` was tested, and the inhibition was 0.3% (inactive). In the case of `C=CCNC(=O)c1cc(=O)[nH]c2c(Cl)cccc12`, the inhibition is reported as 2.2% (inactive). `COc1ccc(-c2cc3nc4c(c(=O)n3[nH]2)CN(C(=O)c2ccc(C)nc2)CC4)cc1` was tested, and the inhibition was 1.93% (inactive). In the case of `O=C(CSc1nnc(NC(=O)c2ccc(Cl)c(Cl)c2)s1)NCc1ccco1`, the inhibition is reported as -5.3% (inactive). For `COc1ccc(-n2nc3c(c2NC(=O)c2ccccc2Cl)CSC3)cc1`, the inhibition was 22% (inactive). With `COc1ccc(N2C(=O)C3CCCN3C2c2cc(OC)c(OC)cc2OC)cc1` (stereo not given) the inhibition was -4.26% (inactive). For `O=c1[nH]c(/C=C/c2cccc(Br)c2)nc2ccccc12`, the inhibition was -5.1% (inactive). For `COc1cc(/C=C(\C#N)c2nc3ccc(C)cc3[nH]2)c(Br)cc1O`, the inhibition was 47.5% (inactive) and 79% (active). For `COc1ccc(CNC(=O)C(=O)Nc2ccc(OC)cc2)cc1`, the inhibition was -2.2% (inactive). With `Cc1cc(-c2nnc(NC(=O)C3CC(=O)N(c4ccc(C)c(C)c4)C3)o2)n(C)n1` (stereo not given) the inhibition was 90.2% (active). In the case of `CCOC(=O)c1c(NC(=O)c2ccc([N+](=O)[O-])s2)sc2c1CCCC2`, the inhibition is reported as -0.8% (inactive). In the case of `COc1ccc(Cl)cc1C(=O)N1CCN(c2cccc(Cl)c2)CC1`, the inhibition is reported as -0.4% (inactive). For `CC(=O)N1CCc2[nH]c3ccc(C(=O)NCCc4ccccn4)cc3c2C1`, the inhibition was 58.7% (active). For `Cc1cc(C(=O)NCCCn2ccnc2)ccc1[N+](=O)[O-]`, the inhibition was -2.3% (inactive). For `O=C(Nc1ccc(NC(=O)c2ccc([N+](=O)[O-])cc2Cl)cc1)c1ccco1`, the inhibition was -2.2% (inactive). For `O=C1c2ccccc2C(=O)c2c(NC3CCCCC3)cccc21`, the inhibition was 73% (active). In the case of `Cc1ccc(NC(=O)CSC2=NC(C)(C)N=C2c2ccccc2)c(C)c1`, the inhibition is reported as -6.5% (inactive). `O=C(NCc1cccs1)C1CCN(c2nccn3nc(-c4ccccc4)cc23)CC1` was tested, and the inhibition was 18.6% (inactive). For `O=C(Nc1cc(Cl)ccc1O)c1nn2c(c1Cl)NC(c1cccs1)CC2C(F)(F)F` (stereo not given), the inhibition was 90% (active). With `Cc1cccc(NC(=O)c2cc(F)ccc2F)n1` the inhibition was -3% (inactive). With `C=CCN(CC=C)S(=O)(=O)c1ccc(C(=O)Nc2nnc(-c3ccc(F)cc3)o2)cc1` the inhibition was 6% (inactive). In the case of `Cc1ccc2[nH]cc(CCN3CC(C(=O)Nc4cccc(Br)c4)CC3=O)c2c1` (stereo not given), the inhibition is reported as 39.7% (inactive). `N#Cc1cccc(CN2CCC(=O)N([C@H](CO)c3ccccc3)CC2)c1` was tested, and the inhibition was 0.1% (inactive). `O=[N+]([O-])c1cc(Cl)ccc1N1CCCNCC1` was tested, and the inhibition was -0.3% (inactive). For `CC1CCCC(Nc2ccc(N3C(=O)CCCC3=O)cc2[N+](=O)[O-])C1C` (stereo not given), the inhibition was 48% (inactive). In the case of `CCN(CC)CCC(c1ccc2c(c1)OCO2)c1c(OC)cc(OC)c2c(-c3ccccc3)cc(=O)oc12` (stereo not given), the inhibition is reported as 101% (active). For `CC(=O)Nc1cccnc1-c1ccc(C(=O)NCc2ccccc2)cc1`, the inhibition was -2.7% (inactive). For `Cc1nnc2ccc(S(=O)(=O)N(Cc3ccc(F)cc3)c3ccccc3)cn12`, the inhibition was 54.8% (active). `Cc1cccc(-c2nc(C3CCN(C(=O)Cc4ccccc4Br)CC3)no2)c1` was tested, and the inhibition was -7.4% (inactive). `CCCc1cc(C2CCCN2Cc2cn[nH]c2-c2cccc(OC)c2)no1` (stereo not given) was tested, and the inhibition was -7.21% (inactive). In the case of `O=C(Cc1ccccc1Cl)NCC1CCN(c2cc(-c3ccncc3)[nH]n2)CC1`, the inhibition is reported as -5.18% (inactive). For `COc1ccc2c(c1)C(=O)C(C1(O)C(=O)Nc3ccccc31)CC2` (stereo not given), the inhibition was 2.6% (inactive). `C=CCN(C(C)=O)c1nc(C)c(Cl)c(OC)n1` was tested, and the inhibition was -2% (inactive). In the case of `CCOc1ccccc1C(=O)Nc1c2c(nn1-c1cccc(Cl)c1)CSC2`, the inhibition is reported as 0% (inactive). For `CCCCOc1ccc(/C=C(\C#N)c2nc3ccccc3[nH]2)cc1`, the inhibition was -1% (inactive). For `CCOc1ccccc1NC(=O)Nc1ccc2c(c1)CN(C(=O)c1ccco1)CC2`, the inhibition was 28.9% (inactive). In the case of `COc1ccc(C2CC(c3ccc(Cl)cc3Cl)Nc3nc(N)nn32)cc1OC` (stereo not given), the inhibition is reported as 70.9% (active). With `COc1cc(OC)cc(C(=O)N2CCc3c(c(C(=O)NCc4cccc(C)c4)nn3C)C2)c1` the inhibition was 40.8% (inactive). With `Brc1ccc2c(c1)CCCN2` the inhibition was 10% (inactive). With `Cc1cc(C)n(CC(=O)N2CCCC3(C2)Nc2cccnc2NC3=NC2CCCC2)n1` (stereo not given) the inhibition was -1.34% (inactive). With `CC(C)(C)NC(NC(=O)c1ccc(Br)cc1)C(Cl)(Cl)Cl` (stereo not given) the inhibition was -11% (inactive).
